According to PubChem BioAssay (Tox21):
Inconclusive results are not listed. Activity calls are given as the source filed them. Unless noted, the call rests on the fitted dose curve.

Tests used:
[1] = Nuclear factor erythroid 2-related factor 2/antioxidant responsive element (Nrf2/ARE) small molecule agonists: qHTS cell viability counter screen in human keratinocytes (AID 1919968; active means well fitted curve in the direction sought with a large enough effect in the repeat runs; an effect the other way counts as inactive or inconclusive; further: nearly all actives have a fitted effect of over 55% in size; further: potency means the concentration at half of the fitted maximal effect)
Method in brief: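 In human HaCaT keratinocytes stably expressing an ARE-driven luciferase, compound exposure lasted 23 h at 37 C under 5% CO2. Viable cells are quantified with a protease-based fluorogenic reagent (CellTiter-Fluor) read 1 h after addition.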

[2] = Nuclear factor erythroid 2-related factor 2/antioxidant responsive element (Nrf2/ARE) small molecule agonists: luciferase reporter gene qHTS assay in human keratinocytes (AID 1919969); further: nearly all actives have a fitted effect of over 35% in size; further: potency means the concentration at half of the fitted maximal effect
[3] = target: Gonadotropin-releasing hormone receptor (Homo sapiens) (UniProt P30968); assay: Human gonadotropin-releasing hormone receptor (GnRHR) small molecule agonists, calcium flux assay in GnRHR-HEK293 cells (AID 1920063); further: nearly all actives have a fitted effect of over 35% in size
Gonadotropin-releasing hormone receptor (Homo sapiens), sequence (P30968 whole entry, looked up): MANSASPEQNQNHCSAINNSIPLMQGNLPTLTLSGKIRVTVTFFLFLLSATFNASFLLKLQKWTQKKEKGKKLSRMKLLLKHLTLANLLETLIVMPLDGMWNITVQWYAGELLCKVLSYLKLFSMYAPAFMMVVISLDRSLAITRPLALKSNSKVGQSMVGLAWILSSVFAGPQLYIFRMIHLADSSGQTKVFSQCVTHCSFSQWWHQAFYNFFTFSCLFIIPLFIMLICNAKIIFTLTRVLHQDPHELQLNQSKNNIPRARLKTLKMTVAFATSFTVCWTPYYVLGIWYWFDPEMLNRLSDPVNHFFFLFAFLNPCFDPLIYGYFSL
Method in brief: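 Intracellular calcium rise is the read-out: engineered human GnRHR HEK293 cells, dye-loaded, are exposed to DMSO-dissolved compounds and fluorescence at Ex/Em 480/540 is tracked for 3 min.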

[4] = target: KiSS-1 receptor (Homo sapiens) (UniProt Q969F8); assay: Human kisspeptin (KISS1R) small molecule agonists, calcium flux assay in KISS1R-HEK293 cells (AID 1920064; active means well fitted curve in the direction sought with a large enough effect in the repeat runs; an effect the other way counts as inactive or inconclusive)
KiSS-1 receptor (Homo sapiens), sequence (Q969F8 whole entry, looked up): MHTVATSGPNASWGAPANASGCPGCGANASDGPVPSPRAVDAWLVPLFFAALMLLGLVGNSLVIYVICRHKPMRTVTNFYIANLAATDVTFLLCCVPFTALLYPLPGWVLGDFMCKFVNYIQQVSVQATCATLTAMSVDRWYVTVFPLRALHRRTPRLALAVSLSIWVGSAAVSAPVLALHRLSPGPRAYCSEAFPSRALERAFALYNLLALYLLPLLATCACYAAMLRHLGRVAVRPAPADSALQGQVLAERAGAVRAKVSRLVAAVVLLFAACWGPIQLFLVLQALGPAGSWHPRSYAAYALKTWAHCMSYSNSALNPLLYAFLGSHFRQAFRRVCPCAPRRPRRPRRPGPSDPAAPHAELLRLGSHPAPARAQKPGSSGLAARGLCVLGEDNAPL
Method in brief: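 Concentration-response testing used 15 concentrations in triplicate on human KISS1R-expressing HEK293 cells. Calcium-dependent fluorescence (Ex/Em 480/540) was followed kinetically for 3 min after compound transfer.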

[5] = G protein-coupled receptor (GPCR) small molecule agonists, calcium flux assay: HEK293 wild type cell line counter screen (AID 1920065)
Method in brief: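 Fluorescence intensity signals activation. After overnight (18 h) culture and a 1 h calcium dye load at 37 C, compounds are added by pin tool and the plate read at 480/540 nm for 3 min in 1 s steps.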

[6] = p53 small molecule agonists, cell-based qHTS assay with human liver microsomes (AID 1963577);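 further: p53 response element beta-lactamase reporter cells with liver microsomes plus NADPH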
Method in brief: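 Reporter activation was measured by LiveBLAzer fluorescence intensity in p53RE-bla cells, which had been exposed to compounds for 16 h at 37 C alongside 0.5 mg/mL human liver microsomes and 0.5 mg/mL NADPH (final concentrations).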

[7] = p53 small molecule agonists, cell-based qHTS assay with rat liver microsomes (AID 1963578)
Method in brief: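 Compound in DMSO added to p53RE-bla cells 5 h post-plating; rat microsomes/NADPH 0.5 mg/mL final; 16 h, 37 C; LiveBLAzer 2 h RT.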

[8] = p53 small molecule agonists, cell-based qHTS assay with human liver microsomes: qHTS cell viability counter screen (AID 1963579); further: nearly all actives have a fitted effect of over 45% in size; further: potency means the concentration at half of the fitted maximal effect
Method in brief: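 HLM-supplemented (0.5 mg/mL final) and NADPH-supplemented (0.5 mg/mL final) p53RE-bla cultures, 4,000 cells per well, were dosed with compounds in DMSO for 16 h at 37 C; luminescent ATP detection (CellTiter-Glo, 30 min, room temperature) quantified surviving cells.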

[9] = p53 small molecule agonists, cell-based qHTS assay: qHTS cell viability counter screen (AID 1963581); further: nearly all actives have a fitted effect of over 45% in size; further: potency means the concentration at half of the fitted maximal effect
Method in brief: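 Luminescence from CellTiter-Glo, reflecting ATP content, serves as the cytotoxicity measure; it is taken after the 2 h reporter substrate step in HCT-116 p53RE-bla cells dosed for 16 h at 37 C.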

[10] = p53 small molecule agonists, cell-based qHTS assay (AID 1963582; active means well fitted activation curve with a large enough effect in the signal ratio in the repeat runs, not every such curve was filed as active; the % refers to the signal ratio)
Method in brief: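 After plating, p53RE-bla cells sat 5 h in the incubator; compounds or DMSO vehicle were pinned in; a 16 h incubation at 37 C followed; FRET substrate was added and, 2 h later at RT, fluorescence was measured.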

[11] = target: 5-hydroxytryptamine receptor 2A (Homo sapiens) (UniProt P28223); assay: 5-hydroxytryptamine receptor 2A (HTR2A) small molecule antagonists, cell-based qHTS assay (AID 1963586); further: nearly all actives have a fitted effect of over 45% in size
5-hydroxytryptamine receptor 2A (Homo sapiens), sequence (P28223 whole entry, looked up): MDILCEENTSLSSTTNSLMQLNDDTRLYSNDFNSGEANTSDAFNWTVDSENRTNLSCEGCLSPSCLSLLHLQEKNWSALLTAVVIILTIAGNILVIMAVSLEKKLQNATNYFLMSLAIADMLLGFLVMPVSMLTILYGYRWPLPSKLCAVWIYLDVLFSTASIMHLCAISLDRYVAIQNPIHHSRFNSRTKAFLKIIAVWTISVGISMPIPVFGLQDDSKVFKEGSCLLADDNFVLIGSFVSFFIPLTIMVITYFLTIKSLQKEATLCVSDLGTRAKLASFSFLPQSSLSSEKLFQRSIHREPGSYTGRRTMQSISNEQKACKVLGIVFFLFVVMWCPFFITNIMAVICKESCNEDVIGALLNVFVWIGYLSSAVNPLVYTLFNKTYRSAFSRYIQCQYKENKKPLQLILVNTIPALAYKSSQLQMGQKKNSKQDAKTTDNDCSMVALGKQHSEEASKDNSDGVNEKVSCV
Method in brief: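 CHO cells stably expressing human HTR2A were plated for 18 h at 37 C, then loaded with calcium dye for 1 h. Compounds were preincubated 5 min at room temperature before DOI (4 nM solution) was added. Kinetic fluorescence was read for 3 min.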

[12] = target: 5-hydroxytryptamine receptor 2A (Homo sapiens) (UniProt P28223); assay: 5-hydroxytryptamine receptor 2A (HTR2A) small molecule agonists, cell-based qHTS assay (AID 1963587); further: nearly all actives have a fitted effect of over 30% in size
Method in brief: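 Kinetic calcium-flux fluorescence (2 min, 1 sec intervals) after compound addition in agonist mode. HTR2A-CHO cells were cultured 18 h, then dye-loaded 1 h at 37 C.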

[13] = target: Muscarinic acetylcholine receptor M1 (Homo sapiens) (UniProt P11229); assay: Cholinergic receptor muscarinic 1 (CHRM1) small molecule agonists, cell-based qHTS assay (AID 1963589); further: nearly all actives have a fitted effect of over 35% in size
Muscarinic acetylcholine receptor M1 (Homo sapiens), sequence (P11229 whole entry, looked up): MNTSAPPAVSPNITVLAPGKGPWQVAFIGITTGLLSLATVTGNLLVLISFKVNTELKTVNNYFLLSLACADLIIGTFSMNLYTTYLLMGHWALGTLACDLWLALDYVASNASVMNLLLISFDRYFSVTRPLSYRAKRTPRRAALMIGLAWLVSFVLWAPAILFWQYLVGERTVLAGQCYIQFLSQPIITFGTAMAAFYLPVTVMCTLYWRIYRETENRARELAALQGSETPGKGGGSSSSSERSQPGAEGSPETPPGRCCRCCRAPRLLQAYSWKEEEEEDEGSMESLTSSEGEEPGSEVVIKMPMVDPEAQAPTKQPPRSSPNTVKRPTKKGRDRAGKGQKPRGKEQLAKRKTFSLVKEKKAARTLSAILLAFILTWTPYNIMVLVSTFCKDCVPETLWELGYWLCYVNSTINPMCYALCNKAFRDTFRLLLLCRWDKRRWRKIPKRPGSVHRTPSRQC
Method in brief: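 Fluorescent calcium dye reports M1 activation in stably transfected CHO cells. Compounds, 15 concentrations, added after 1 h dye loading at 37 C; kinetic reading at 1 sec intervals.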

[14] = cAMP Responsive Elements (CRE) small molecule agonists, cell-based qHTS assay (AID 1963590)
Method in brief: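 Compound exposure lasted 3 h at 37 C/5% CO2 in CRE-bla HEK 293T cells grown in assay medium with 10% dialyzed FBS and 25 mM HEPES. Reporter signal came from LiveBLAzer B/G FRET substrate, 2 h, room temperature.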

[15] = cAMP Responsive Elements (CRE) small molecule antagonists, cell-based qHTS assay (AID 1963591; active means well fitted inhibition curve with a large enough effect in the signal ratio in the repeat runs, not every such curve was filed as active; the % refers to the signal ratio)
Method in brief: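 Stimulation used NKH477 at a final 0.25 uM for 3 h in compound-treated CRE-bla HEK293T cells, seeded 18 h beforehand. Reporter activity was measured with LiveBLAzer B/G FRET substrate after 2 h at room temperature.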

[16] = target: Beta-2 adrenergic receptor (Homo sapiens) (UniProt P07550); assay: Adrenergic beta2 receptor (ADRB2) small molecule antagonists, cell-based qHTS assay (AID 1963592); further: series mostly up to about 92 µM; nearly all actives have a fitted effect of over 50% in size
Beta-2 adrenergic receptor (Homo sapiens), sequence (P07550 whole entry, looked up): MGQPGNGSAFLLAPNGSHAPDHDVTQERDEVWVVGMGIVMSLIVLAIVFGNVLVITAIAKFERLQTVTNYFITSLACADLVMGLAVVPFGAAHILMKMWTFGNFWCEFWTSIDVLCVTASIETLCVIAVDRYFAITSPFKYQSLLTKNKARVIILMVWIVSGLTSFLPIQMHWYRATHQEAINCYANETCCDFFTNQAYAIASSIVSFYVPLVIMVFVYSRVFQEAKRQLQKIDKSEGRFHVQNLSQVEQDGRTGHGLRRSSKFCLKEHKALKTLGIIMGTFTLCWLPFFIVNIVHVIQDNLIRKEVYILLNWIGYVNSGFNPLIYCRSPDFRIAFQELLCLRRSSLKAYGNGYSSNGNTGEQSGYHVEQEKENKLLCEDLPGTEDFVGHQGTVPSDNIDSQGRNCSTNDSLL
Method in brief: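 Assay format: CHO-ADRB2 cells, 18-20hr seeding at 37C/5% CO2, then compound plus 1nM isoproterenol agonist mix for 0.5hr RT. Homogeneous time-resolved fluorescence cAMP detection after 1hr, expressed as 665/615 nm ratio.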

[17] = target: D(2) dopamine receptor (Homo sapiens) (UniProt P14416); assay: Dopamine D2 receptor (DRD2) small molecule agonists, cell-based qHTS assay (AID 1963594); further: nearly all actives have a fitted effect of over 35% in size
D(2) dopamine receptor (Homo sapiens), sequence (P14416 whole entry, looked up): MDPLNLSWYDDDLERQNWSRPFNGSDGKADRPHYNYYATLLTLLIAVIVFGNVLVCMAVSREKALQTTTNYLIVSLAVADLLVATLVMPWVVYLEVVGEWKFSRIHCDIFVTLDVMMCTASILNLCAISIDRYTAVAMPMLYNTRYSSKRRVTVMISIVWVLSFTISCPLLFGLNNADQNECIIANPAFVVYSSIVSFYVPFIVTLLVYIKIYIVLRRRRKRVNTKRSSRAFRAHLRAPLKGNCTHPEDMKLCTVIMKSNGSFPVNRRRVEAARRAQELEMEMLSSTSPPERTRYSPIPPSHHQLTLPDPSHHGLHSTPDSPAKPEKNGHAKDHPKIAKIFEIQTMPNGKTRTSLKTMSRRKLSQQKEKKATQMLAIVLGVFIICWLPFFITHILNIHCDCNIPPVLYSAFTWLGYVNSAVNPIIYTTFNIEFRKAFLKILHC
Method in brief: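 cAMP accumulation in DRD2-HEK293 cells measured by HTRF after 1 h detection; compounds added 10 min before NKH477 (200nM […]) forskolin-analogue stimulation, 30 min at room temperature, with Ro20-1724 present at 0.1 mM final.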

[18] = target: Muscarinic acetylcholine receptor M1 (Homo sapiens) (UniProt P11229); assay: Cholinergic receptor muscarinic 1 (CHRM1) small molecule antagonists, cell-based qHTS assay (AID 1963588); further: nearly all actives have a fitted effect of over 40% in size; further: potency means the concentration at half of the fitted maximal effect
Method in brief: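 Compounds were tested at 15 concentrations in three independent runs. Dye-loaded CHRM1-CHO cells were exposed 5 min at room temperature before stimulation by acetylcholine added at 50nM. Intracellular calcium was read kinetically on FDSS for 3 min.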

[19] = target: D(2) dopamine receptor (Homo sapiens) (UniProt P14416); assay: Dopamine D2 receptor (DRD2) small molecule antagonists, cell-based qHTS assay (AID 1963595; active means well fitted inhibition curve with a large enough effect in the signal ratio in the repeat runs, with a control signal flat; the % refers to the signal ratio; further: potency means the concentration at half of the fitted maximal effect)
Method in brief: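 HTRF cAMP read-out at 665 and 620 nm emission (340 nm excitation). Antagonist mode: compounds were tested against 12 nM quinpirole in DRD2-HEK293 cells, with 200 nM NKH477 raising cAMP and 0.1 mM Ro20-1724 blocking its breakdown.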
On the % scale 0 is the no-effect control and ±100 the full control effect.

CC(C)(C)N
inactive: Potency [1] | Potency [2] | Potency [3] | outcome [4] | outcome [5] | Potency [6] | Potency [7] | Potency [8] | Potency [9] | Potency [10] | Potency [11] | Potency [12] | Potency [13] | Potency [14] | Potency [15] | Potency [16]

CC[C@H]1OC(=O)[C@H](C)[C@@H](O[C@H]2C[C@@](C)(OC)[C@@H](O)[C@H](C)O2)[C@H](C)[C@@H](O[C@@H]2O[C@H](C)C[C@H](N(C)C)[C@H]2O)[C@](C)(O)C[C@@H](C)C(=O)[C@H](C)[C@@H](O)[C@]1(C)O
inactive: Potency [1] | Potency [2] | Potency [3] | outcome [4] | outcome [5] | Potency [6] | Potency [7] | Potency [8] | Potency [9] | Potency [10] | Potency [14] | Potency [16] | Potency [17]

O=C1c2ccccc2C(=O)C1c1ccc2ccccc2n1
active: Potency [2] 1.21 µM
inactive: Potency [1] | Potency [3] | outcome [4] | outcome [5] | Potency [6] | Potency [7] | Potency [8] | Potency [9] | Potency [10] | Potency [11] | Potency [12] | Potency [18] | Potency [14] | Potency [15] | Potency [16] | Potency [17] | Potency [19]

O=C(O)c1cccc(-c2noc(-c3ccccc3F)n2)c1
active: Potency [8] 15.8 µM | Potency [9] 15.8 µM
inactive: Potency [1] | Potency [2] | Potency [3] | outcome [4] | outcome [5] | Potency [6] | Potency [7] | Potency [10] | Potency [12] | Potency [18] | Potency [13] | Potency [16] | Potency [17] | Potency [19]

C=CC(=O)OCC(Br)CBr (configuration not stated)
active: Potency [2] 68.6 µM
inactive: Potency [1] | Potency [3] | outcome [4] | outcome [5] | Potency [6] | Potency [7] | Potency [8] | Potency [9] | Potency [10] | Potency [12] | Potency [18] | Potency [17] | Potency [19]

NCc1ccco1
inactive: Potency [1] | Potency [2] | Potency [3] | outcome [4] | outcome [5] | Potency [6] | Potency [7] | Potency [8] | Potency [9] | Potency [10] | Potency [11] | Potency [12] | Potency [18] | Potency [13] | Potency [19]

Cc1ncc([N+](=O)[O-])n1CC(C)O (configuration not stated)
inactive: Potency [1] | Potency [2] | Potency [3] | outcome [4] | outcome [5] | Potency [6] | Potency [7] | Potency [8] | Potency [9] | Potency [10] | Potency [14] | Potency [15] | Potency [16] | Potency [17] | Potency [19]

CCN1CCN(c2cc(-c3ccc(F)cc3)c3c(n2)CCCCCC3)CC1
active: Potency [18] 31.7 nM | Potency [19] 32.6 nM
inactive: activity change, negative = cytotoxicity [1] -1.5% [at 19 µM] | activity, positive = activation [2] -2.3% [at 19 µM] | activity change [3] 17.8% [at 11.8 µM, stronger effect = higher value] | activation [4] 8.32% [at 15.8 µM] | activation [5] -0.133% [at 11.8 µM] | activation [6] -0.562% [at 13.5 µM] | activation [7] -1.02% [at 13.6 µM] | activity change, negative = cytotoxicity [8] 11.2% [at 13.5 µM] | activity change, negative = cytotoxicity [9] 1.98% [at 13.5 µM] | activation [10] -0.331% [at 13.5 µM] | activation [12] -5.11% [at 15.9 µM] | activation [13] 2.2% [at 15.8 µM] | activation [14] 0.689% [at 19 µM] | activity change, negative = inhibition [16] -12.5% [at 19 µM]

CCC(=O)CC(C)CC (configuration not stated)
inactive: activity change, negative = cytotoxicity [1] 1.61% [at 0.349 µM] | activity, positive = activation [2] -3.45% [at 0.349 µM] | activity change [3] -1.45% [at 0.217 µM, stronger effect = higher value] | activation [4] -1.52% [at 0.29 µM] | activation [5] -0.478% [at 0.217 µM] | activation [6] -0.0354% [at 0.249 µM] | activation [7] -2.6% [at 0.249 µM] | activity change, negative = cytotoxicity [8] -9.86% [at 0.249 µM] | activity change, negative = cytotoxicity [9] 22.9% [at 0.249 µM] | activation [10] 5.1% [at 0.249 µM] | activity, negative = inhibition [11] 14.6% [at 0.233 µM] | activation [12] 6.03% [at 0.292 µM] | activation [13] 0.0292% [at 0.29 µM] | activation [14] 0.0521% [at 0.349 µM] | activity change, negative = inhibition [15] 1.08% [at 0.349 µM] | activation [17] -3.53% [at 0.349 µM] | activity change, negative = inhibition [19] 8.77% [at 0.348 µM]

CCC(=O)c1c(O)cc(O)cc1O
inactive: Potency [1] | Potency [2] | Potency [3] | outcome [4] | outcome [5] | Potency [6] | Potency [7] | Potency [8] | Potency [9] | Potency [10] | Potency [12] | Potency [18] | Potency [13] | Potency [14] | Potency [15] | Potency [16] | Potency [17] | Potency [19]

Nc1cc([N+](=O)[O-])cc(Cl)c1O
inactive: Potency [1] | Potency [2] | Potency [3] | outcome [4] | outcome [5] | Potency [6] | Potency [7] | Potency [8] | Potency [9] | Potency [10] | Potency [11] | Potency [18] | Potency [13] | Potency [14] | Potency [15] | Potency [16] | Potency [17] | Potency [19]

C[C@@H]1CN(CCCn2c3ccccc3c3ccccc32)C[C@H](C)N1
inactive: Potency [2] | Potency [3] | outcome [4] | outcome [5] | Potency [6] | Potency [7] | Potency [8] | Potency [9] | Potency [10] | Potency [11] | Potency [18] | Potency [13] | Potency [19]
active: Potency [1] 26.6 µM

CC(C)[C@H](N)C(=O)OCCOCn1cnc2c(=O)[nH]c(N)nc21
active: Potency [9] 1.78 µM
inactive: Potency [1] | Potency [2] | Potency [3] | outcome [4] | outcome [5] | Potency [6] | Potency [7] | Potency [8] | Potency [10] | Potency [14] | Potency [15] | Potency [16] | Potency [17] | Potency [19]

Cc1cc(-c2ccccc2)nnc1NCCN1CCOCC1
inactive: Potency [1] | Potency [2] | Potency [3] | outcome [4] | outcome [5] | Potency [6] | Potency [7] | Potency [8] | Potency [9] | Potency [10] | Potency [12] | Potency [18] | Potency [13] | Potency [14] | Potency [16] | Potency [17] | Potency [19]
